About 83,000 compounds went through this panel and 20% of them were active in at least one assay; those are over-represented in the sample as a whole.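 Note: values are percent growth. 100 is the growth of untreated cells, values between 100 and 0 indicate rising inhibition; between -100 and 0 indicates cell death.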 Values without a mark were called inactive. Activity calls are given as the source filed them. How the source made its calls: active means growth percent below 10; inactive means the rest.
Tested on: HL-60(TB) leukemia
Experiment: NCI-60 one-dose screen, 48 h (100 = growth as untreated, 0 = no growth, -100 = all killed)
Details: 10 µM unless noted

Question: For `c1ccc(-c2n[nH]c(-c3ccccn3)n2)nc1`, which growth is on record?
Answer: Its growth is 105%.

Question: How did the growth turn out when `CCC(C)CC(N)O` (stereo not given) was run?
Answer: The growth was 120%.

Question: Which growth does the source give for `O=C(NS(=O)(=O)c1ccccc1)n1cc(-c2ccncc2)c(-c2ccc(Cl)c(O)c2)n1` here?
Answer: The growth was 94%.

Question: For `CO[C@H]1/C=C/O[C@@]2(C)Oc3c(C)c(O)c4c(O)c(c5c(nc6cc(C)ccn65)c4c3C2=O)NC(=O)/C(C)=C\C=C\[C@H](C)[C@H](O)[C@@H](C)C(O)[C@@H](C)[C@H](OC(C)=O)[C@@H]1C` (stereo not given in full), which growth is on record?
Answer: The growth was 102%.

Question: Which growth does the source give for `c1ccc(-c2cn3c(ccc4ccccc43)n2)cc1` here?
Answer: Its growth is 24.4%.

Question: For `CCCCCCCC/C=C/CCCCCCCC1=NC(C)(C)CN1C(C)C`, which growth is on record?
Answer: The growth was -65.6% (active).

Question: `Brc1c[n+](Cc2ccc3ccccc3c2)cn1Cc1ccc2ccccc2c1` was tested. Which growth did it give?
Answer: Its growth is -47.5% (active).

Question: Which growth does the source give for `COc1ccc2c(c1)[nH]c(=O)c1c3cc(C)c(C)cc3cn21` here?
Answer: The growth was -14.8% (active).

Question: `COc1cc(CNC(=O)CCCC/C=C/C(C)C)ccc1O` was tested. Which growth did it give?
Answer: The growth was 91.1%.

Question: With `Cc1ccc([C@H]2c3[nH]c4ccccc4c3C[C@H]3C(=O)N(CCCCCCC(=O)NO)CC(=O)N23)cc1` as the molecule, how does the growth read?
Answer: Its growth is 18.6%.

Question: For `COC(=O)/C=C1/CCCCC1(C)C(=O)OC` (stereo not given), which growth is on record?
Answer: Its growth is 102%.

Question: Which growth does the source give for `C=C1C(=O)O[C@@H]2[C@@H]3O[C@@](C)(CC/C=C(\C)CCC[C@@H]2C)[C@H](O)C[C@@H]13` here?
Answer: The growth was 14.4%.

Question: How did the growth turn out when `c1ccc(CCCCc2ccc3ccccc3n2)cc1` was run?
Answer: Its growth is 102%.

Question: With `COc1ccc(NC(=O)c2sc3nc(C)c(C(=O)c4ccc(OC)cc4)cc3c2N)cc1` as the molecule, how does the growth read?
Answer: Its growth is 6.31% (active).

Question: For `COc1ccc2nc3ccccc3c(NCCNCC(C)O)c2c1` (stereo not given), which growth is on record?
Answer: Its growth is 14.2%.

Question: How did the growth turn out when `Cc1ccc(S(=O)(=O)NCCN2c3nc4ccccc4cc3Sc3cc4ccccc4nc32)cc1` was run?
Answer: The growth was 94.4%.

Question: With `COc1cc2c(cc1OC)C(=O)OC2` as the molecule, how does the growth read?
Answer: Its growth is 156%.

Question: With `COc1ccc(C2=NN(C=O)C(c3cccc(Nc4ccnc5cc(Cl)ccc45)c3)C2)cc1` (stereo not given) as the molecule, how does the growth read?
Answer: Its growth is -13.1% (active).

Question: With `C=C(C)[C@@H]1CC[C@]2(COC(=O)c3ccccc3C(=O)O)CC[C@]3(C)[C@H](CC[C@@H]4[C@@]5(C)CC[C@H](OC(=O)c6ccccc6C(=O)O)C(C)(C)[C@@H]5CC[C@]43C)[C@@H]12` as the molecule, how does the growth read?
Answer: The growth was 37.8% [100 µM].

Question: With `CCOC(=O)c1sc(Nc2ncccn2)nc1-c1ccccn1` as the molecule, how does the growth read?
Answer: Its growth is 109%.

Question: Which growth does the source give for `C=C(C)C1CCC2(C)OC2C1` (stereo not given) here?
Answer: Its growth is 95.6%.

Question: With `CC(=O)Nc1nc(C)c(C(=O)N/N=C/c2cccn2C)s1` as the molecule, how does the growth read?
Answer: Its growth is 112%.

Question: How did the growth turn out when `CCOc1cc2ncc(C#N)c(Nc3ccc(OCc4cccc(F)c4)c(Cl)c3)c2cc1NC(=O)CC1CCSS1` (stereo not given) was run?
Answer: Its growth is 54.8%.

Question: For `CC[C@@H](C)OC(=O)c1nn(C(C)=O)c2ccccc12`, which growth is on record?
Answer: Its growth is 120%.

Question: How did the growth turn out when `O=[N+]([O-])c1ccc([I+]c2ccccc2)cc1` was run?
Answer: Its growth is 21.5%.

Question: Which growth does the source give for `Nc1nn(C(=O)Nc2ccc(Cc3ccccc3)cc2)c2ccc(Cl)cc12` here?
Answer: The growth was 24.9%.

Question: For `Nc1nc(Cn2c(-c3nonc3N)nc3ccccc32)nc(N2CCCCC2)n1`, which growth is on record?
Answer: Its growth is 82.2%.

Question: Which growth does the source give for `O=C1/C(=C/c2ccc(-c3ccccc3C(F)(F)F)o2)SC(=S)N1CCc1ccc(O)cc1` here?
Answer: Its growth is 20.8%.

Question: How did the growth turn out when `C[n+]1cccc(CC(=O)NO)c1` was run?
Answer: Its growth is 94.7%.

Question: Which growth does the source give for `CCOC(=O)C(=Cc1cccc(C#N)c1)C(=O)OCC` here?
Answer: The growth was 27.9%.

Question: How did the growth turn out when `COc1ccc(NC(=O)c2sc3c(=O)[nH]c(C(F)(F)F)nc3c2C)cc1` was run?
Answer: The growth was 106%.

Question: For `Nc1nc2nnc(-c3ccccc3)c(-c3ccccc3)n2n1`, which growth is on record?
Answer: The growth was 146%.

Question: `O=C1NC(=C(Cl)Cl)/C(=N/S(=O)(=O)NCCc2c[nH]c3ccccc23)N1` was tested. Which growth did it give?
Answer: Its growth is 50.2%.

Question: With `CCCCNC(=O)Oc1ccc(/C(=C(\C)c2ccccc2)c2ccc(OCCN3CCCCC3)cc2)cc1` as the molecule, how does the growth read?
Answer: The growth was 49.4%.

Question: Which growth does the source give for `C=CC(=O)N1CCN(c2ccc3cccc(NC(=O)c4cnc(C)cn4)c3n2)CC1` here?
Answer: The growth was 26.6%.

Question: For `Brc1ccc(-c2nnc3c4[nH]ccc4ncn23)cc1`, which growth is on record?
Answer: The growth was 100%.

Question: For `O=C1/C(=C/N2N=C(c3ccc4ccccc4c3)CC2c2ccccc2O)SC(=S)N1c1cccnc1` (stereo not given), which growth is on record?
Answer: The growth was -15.3% (active).

Question: How did the growth turn out when `COc1ccc(C(=O)c2cc3c(N)c(C(=O)Nc4cccc(OC)c4)sc3nc2C)cc1` was run?
Answer: The growth was -44.5% (active).

Question: For `Oc1c(CN2CCCC2)cc(COCc2ccc(Br)cc2)c2cccnc12`, which growth is on record?
Answer: Its growth is -9.34% (active).

Question: For `CCOC(=O)c1sc(NC(=O)COc2ccc(/C=C3\CCc4cc(OC)ccc4C3=O)cc2)nc1C`, which growth is on record?
Answer: The growth was -57.4% (active).

— PubChem BioAssay (NCI)
